{
  "source": "PubChem BioAssay AID1851",
  "about": "(National Center for Advancing Translational Sciences (NCATS), 2009)",
  "note": "“And” between values parts separate entries of the source, which are not always exact repeats. Identical values can stand only once. Among all 16,000 compounds or so, about 5,800 (36%) were called active. Inconclusive results (about 23%) are left out. Calls come from the whole dose curve; as a rule, active = well fitted curve in the direction sought with a large enough effect; inconclusive = small, poorly fitted or top-dose-only effect, or effect the other way; inactive = no such curve, though single readings can be large or run the other way. The list shows a part of the results. Some compounds were tested as several samples or in several runs, with calls that do not always agree. % is set by controls: 0 for no effect and ±100 for the full control effect.",
  "data": [
    {"molecular_target": "Cytochrome P450 2C19 (Homo sapiens) (UniProt P33261)", "sequence (P33261 whole entry, looked up)": "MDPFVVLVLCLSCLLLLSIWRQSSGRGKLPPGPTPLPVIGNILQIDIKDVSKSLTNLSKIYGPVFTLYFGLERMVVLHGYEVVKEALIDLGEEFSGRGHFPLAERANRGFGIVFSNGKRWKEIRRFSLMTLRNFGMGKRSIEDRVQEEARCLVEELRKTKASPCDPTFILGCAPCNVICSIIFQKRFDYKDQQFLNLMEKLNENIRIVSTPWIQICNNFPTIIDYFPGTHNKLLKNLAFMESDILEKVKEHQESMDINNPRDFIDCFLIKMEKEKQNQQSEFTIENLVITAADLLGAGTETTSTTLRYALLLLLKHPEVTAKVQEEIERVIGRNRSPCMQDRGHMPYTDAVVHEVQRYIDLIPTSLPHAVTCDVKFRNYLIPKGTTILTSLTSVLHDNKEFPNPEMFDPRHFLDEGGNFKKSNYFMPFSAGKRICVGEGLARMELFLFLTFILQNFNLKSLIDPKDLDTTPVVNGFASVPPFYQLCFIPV", "test": "Cytochrome panel assay with activity outcomes", "conditions": "recombinant CYP, pro-luciferin dealkylation, luminescence, p450-cyp2c19; series mostly up to 57.1 µM; activity, negative = inhibition: at the top concentration", "values": [
      {"smiles": "CN(C)CCCN1CC(C(=O)O)CC1=O", "note": "(stereo not given)", "activity, negative = inhibition": "4.71% (inactive)"},
      {"smiles": "CC(C)(C)N1C(=O)[C@@H]2[C@H]3C(=CC[C@H]2C1=O)C(=O)[C@H]1O[C@H]1[C@H]3O", "activity, negative = inhibition": "18.8% [at 11.4 µM] (inactive)"},
      {"smiles": "Cc1cc(C)cc(C(=O)N(NC(=O)Nc2ccc(Cl)cc2)C(C)(C)C)c1", "AC50": "1.58 µM (active)"},
      {"smiles": "Nc1ccccc1S[C@@H](C[N+](=O)[O-])c1ccc2c(c1)OCO2", "AC50": "1.58 µM (active)"},
      {"smiles": "CN[C@@H]1[C@H](O[C@@H]2O[C@H](CO)[C@@H](N)[C@H](O)[C@@H]2O)O[C@H]2C[C@@H](N)[C@@H](O[C@H]3[C@@H](O)[C@H](O)[C@H](N)C[C@@H]3N)O[C@H]2[C@H]1O", "activity, negative = inhibition": "-36.8% [at 25.6 µM] (inactive)"},
      {"smiles": "N/C(=N\\O)c1cn([C@@H]2O[C@@H](CO)[C@H](O)[C@@H]2O)c2ncnc(NO)c12", "activity, negative = inhibition": "14.4% [at 11.4 µM] (inactive)"},
      {"smiles": "O=C(N/N=C/c1cccc(OC2CSC2)c1)c1ccccc1O", "activity, negative = inhibition": "-12.9% (inactive)"},
      {"smiles": "COc1ccc(NC(=O)N2CC3(CCN(C(=O)c4ccc(OC)cc4)CC3)C2)cc1", "activity, negative = inhibition": "5.03% (inactive)"},
      {"smiles": "O=C(O)C[C@@H](C(=O)O)C1c2ccccc2-c2ccccc21", "activity, negative = inhibition": "26.9% [at 11.4 µM] (inactive)"},
      {"smiles": "O=C(Cc1ccccc1[N+](=O)[O-])NCCSCc1c(F)cccc1Cl", "AC50": "2.51 µM (active)"},
      {"smiles": "CCCCCOC(=O)CSc1nnc(-c2ccccc2)c(=O)[nH]1", "AC50": "8.91 µM (active)"},
      {"smiles": "CCNc1ncc2nc(-c3ccccc3)c(=O)n(CCC#N)c2n1", "activity, negative = inhibition": "-3.99% (inactive)"},
      {"smiles": "CC(=O)N1CCC2(CC1)CCN(C(=O)Nc1cccc(F)c1)CC2", "activity, negative = inhibition": "-4.74% (inactive)"},
      {"smiles": "COc1ccc(C[C@H](N)C(=O)N[C@@H]2[C@H](O)[C@H](n3cnc4c(N(C)C)ncnc43)O[C@@H]2CO)cc1", "activity, negative = inhibition": "10.8% [at 25.6 µM] (inactive)"},
      {"smiles": "COc1ccccc1NC(=O)CN1CCC(C(=O)c2ccc(F)cc2)CC1", "AC50": "5.01 µM (active)"},
      {"smiles": "CC(C)NC(=O)CC(=O)N/N=C/c1ccc(Br)cc1", "AC50": "3.55 µM (active)"},
      {"smiles": "COc1ccc(N2CCN(Cc3nc4c(c(=O)n(C)c(=O)n4C)n3CC(C)=O)CC2)cc1", "activity, negative = inhibition": "8.13% (inactive)"},
      {"smiles": "O=C(NCc1ccc2c(c1)OCO2)C1CC(c2cccc(Br)c2)=NO1", "note": "(stereo not given)", "AC50": "11.2 µM (active)"},
      {"smiles": "COc1ccccc1NC(=O)c1cnc2n(c1=O)CCS2", "activity, negative = inhibition": "-4.96% (inactive)"},
      {"smiles": "CC[C@H]1C2=C3C(CC[C@H]4C(OCc5ccc(F)cc5C(F)(F)F)OC[C@](C)([C@@H]34)N(C(=O)OC(C)(C)C)C2)C(COC)C1COC", "note": "(stereo not given in full)", "activity, negative = inhibition": "8.33% (inactive)"},
      {"smiles": "Cc1scc2c1N(C(=O)CN1CCN(C)CC1)c1ccccc1NC2=O", "AC50": "inactive and 3.98 µM (active)"},
      {"smiles": "COc1ccc(-n2c(=O)c(-c3ccc(F)cc3)nc3cnc(OC)nc32)cc1", "activity, negative = inhibition": "-29% (inactive)"},
      {"smiles": "COc1cccc([C@H]2Oc3ccc(OC)cc3/C(=N\\O[C@@H](C)c3cn([C@H](CO)Cc4ccccc4)nn3)[C@@H]2O)c1", "activity, negative = inhibition": "-44.2% [at 11.4 µM] (inactive)"},
      {"smiles": "Cc1ccc(-c2ccc(=O)n(CC(=O)NCCN(C)C)n2)cc1", "AC50": "inactive"},
      {"smiles": "O=C(NNC(=O)c1ccncc1)c1ccncc1", "activity, negative = inhibition": "6.77% [at 11.4 µM] (inactive)"},
      {"smiles": "CC1=C(C(=O)Nc2ccccc2F)C(c2ccsc2)C2=C(CC(c3ccccc3)CC2=O)N1", "note": "(stereo not given)", "AC50": "5.01 µM (active)"},
      {"smiles": "CC(=O)N1CCC2(CC1)CCN(c1cccc(-c3ccccc3)c1)CC2", "activity, negative = inhibition": "-42% (inactive)"},
      {"smiles": "O=c1c(-c2cccs2)nc2cnc(Oc3ccccc3)nc2n1Cc1cccs1", "activity, negative = inhibition": "6.36% (inactive)"},
      {"smiles": "C/C(=N/NC(=O)c1cccs1)c1ccc(NC(=O)COc2ccc(Cl)cc2Cl)cc1", "AC50": "14.1 µM (active)"},
      {"smiles": "O=C(CN1CCN(CC(=O)Nc2ccccc2Cl)CC1)Nc1ccc2c(c1)OCCO2", "AC50": "0.891 µM (active)"},
      {"smiles": "O=C(c1csnn1)N1CCC2(CCN(Cc3nccs3)CC2)CC1", "activity, negative = inhibition": "5.37% (inactive)"},
      {"smiles": "Cc1cc(-c2cc(-c3ccc(Cl)cc3)nc(N)c2C#N)co1", "AC50": "0.282 µM (active)"},
      {"smiles": "C=CC1=C(C)C2=Cc3c(C=C)c(C)c4[n]3[Sn+2][n]3c(c(C)c(CCC(=O)O)c3=CC3=NC(=C4)C(C)=C3CCC(=O)O)=CC1=N2", "activity, negative = inhibition": "-26% (inactive)"},
      {"smiles": "CN(C)Cc1ccccc1-c1cncnc1NC1CC1", "activity, negative = inhibition": "-12.7% (inactive)"},
      {"smiles": "Cc1cccc(NC(=S)c2nc3ccccc3s2)c1", "AC50": "5.62 µM (active)"},
      {"smiles": "CC(=O)NCCNc1nc(-c2ccccc2Cl)nc2ccccc12", "AC50": "3.98 µM (active)"},
      {"smiles": "CS(=O)(=O)Nc1cccc(-c2nc(Nc3ccc(F)cc3)c3ccccc3n2)c1", "AC50": "7.94 µM (active)"},
      {"smiles": "CCOC(=O)c1cc2c(ccn2C)n1CC(=O)N1CCCC(C)C1", "note": "(stereo not given)", "AC50": "8.91 µM (active)"},
      {"smiles": "CCNc1ncc2nc(-c3cccs3)c(=O)n(CCC#N)c2n1", "activity, negative = inhibition": "-20.2% (inactive)"},
      {"smiles": "Cc1ccc(NC(=O)c2cccc(N(C)C)c2)cc1NC(=O)c1ccc(O)cc1", "activity, negative = inhibition": "42% (inactive)"},
      {"smiles": "CN(C)/C=N/c1ncc(C(=O)c2ccc3ccccc3c2)s1", "AC50": "14.1 µM (active)"},
      {"smiles": "CCc1cc2c(nc1CC)CCN(CC/C(C)=N/OC[C@@H](O)COCc1ccco1)C2", "activity, negative = inhibition": "-17.2% [at 11.4 µM] (inactive)"},
      {"smiles": "Cc1ccc(/C=C2\\OC(=O)c3ccccc32)cc1", "AC50": "8.91 µM (active)"},
      {"smiles": "Cc1ccccc1NC(=O)c1cnc(Nc2nc3ccccc3s2)nc1C", "activity, negative = inhibition": "-11.9% (inactive)"},
      {"smiles": "O=C(O)c1nn(-c2ccccc2)nc1-c1nn(-c2ccccc2)nc1C(=O)O", "activity, negative = inhibition": "-16% (inactive)"},
      {"smiles": "Cc1cc(/C=N\\NC(=O)c2cccs2)c(C)n1-c1ccc2ncccc2c1", "activity, negative = inhibition": "-70.7% (inactive)"},
      {"smiles": "COC(=O)c1c(NC(=O)c2ccco2)sc2c1CCC2", "AC50": "4.47 µM (active)"},
      {"smiles": "COCCNC(=O)CCCCCn1c(=S)[nH]c2ccccc2c1=O", "AC50": "22.4 µM (active)"},
      {"smiles": "COC(=O)C/C=C\\[C@@H](C)[C@@H](/C=N\\OC[C@@H](O)COCc1ccco1)OC", "activity, negative = inhibition": "-19.2% [at 11.4 µM] (inactive)"},
      {"smiles": "Cc1ccccc1NC(=O)c1cccc2nc3ccccc3nc12", "AC50": "3.55 µM (active)"},
      {"smiles": "COC(=O)CSC1=C(C#N)C(c2cccc(F)c2)CC(=O)N1", "note": "(stereo not given)", "AC50": "11.2 µM (active)"},
      {"smiles": "O=C1/C(=C\\c2ccccn2)SC(=S)N1Nc1ncc(C(F)(F)F)cc1Cl", "AC50": "7.94 µM (active)"},
      {"smiles": "O=C(O)C1CCN(c2ncnc3ccc(-c4ccccc4C(F)(F)F)cc23)CC1", "activity, negative = inhibition": "7.46% (inactive)"},
      {"smiles": "CCOCCCn1cnc2c(c1=O)c1nc3ccccc3nc1n2-c1ccccc1", "activity, negative = inhibition": "-8.6% (inactive)"},
      {"smiles": "COc1ccccc1OCCCOc1ccc([N+](=O)[O-])cc1Cl", "AC50": "0.316 µM (active)"},
      {"smiles": "CN1CCN(C2=Cc3ccccc3Oc3ccc(Cl)cc32)CC1", "AC50": "3.98 µM (active)"},
      {"smiles": "Cn1cc(-c2nc3cnc(N4CCNCC4)nc3n(Cc3ccc(F)cc3)c2=O)c2ccccc21", "AC50": "7.94 µM (active)"},
      {"smiles": "COc1ccc(OC)c(Nc2nc(-c3cccc([N+](=O)[O-])c3)nc3ccccc23)c1", "activity, negative = inhibition": "-18% (inactive)"},
      {"smiles": "Cc1nn(-c2ccc(F)cc2)c(Cl)c1/C=C(\\CCC(=O)O)c1nc2ccccc2s1", "AC50": "15.8 µM (active)"},
      {"smiles": "CCS(=O)(=O)c1ccc(C(=O)Nc2ccccc2)c(Cl)c1Cl", "AC50": "11.2 µM (active)"},
      {"smiles": "COc1ccccc1CCn1c(=O)c(CCc2ccccc2)nc2cncnc21", "AC50": "3.16 µM (active)"},
      {"smiles": "CC1CCCN(C(=O)c2sc3cc([N+](=O)[O-])ccc3c2Cl)C1", "note": "(stereo not given)", "AC50": "3.98 µM (active)"},
      {"smiles": "O=C(COc1ccccc1C(=O)N/N=C\\c1ccc(O)c(O)c1)N/N=C/c1ccc(O)c(O)c1", "AC50": "15.8 µM (active)"},
      {"smiles": "COC(=O)c1cccc(NC(=O)Nc2ccc(Cl)c(Cl)c2)c1", "AC50": "3.98 µM (active)"},
      {"smiles": "O=C(Oc1ccccc1)N1CCC2(CCCN(c3cccc(-c4ccccc4)c3)C2)CC1", "activity, negative = inhibition": "-3.32% (inactive)"}
    ]}
  ]
}
